# An excerpt weighted towards active compounds, which were near 11% of everything screened.
# FLuc inh: Photinus pyralis luciferase inhibition; purified P. pyralis luciferase, luminescence, biochemical; Potency, µM (doses to about 115 µM), hits mostly inhibitors; 2.5% of 76,000 active; AID 1347043; also: % is scaled to controls: 0 for no effect and ±100 for the full control effect; nearly all actives have a fitted effect of over 65% in size
# Target sequence (P08659 whole entry, looked up): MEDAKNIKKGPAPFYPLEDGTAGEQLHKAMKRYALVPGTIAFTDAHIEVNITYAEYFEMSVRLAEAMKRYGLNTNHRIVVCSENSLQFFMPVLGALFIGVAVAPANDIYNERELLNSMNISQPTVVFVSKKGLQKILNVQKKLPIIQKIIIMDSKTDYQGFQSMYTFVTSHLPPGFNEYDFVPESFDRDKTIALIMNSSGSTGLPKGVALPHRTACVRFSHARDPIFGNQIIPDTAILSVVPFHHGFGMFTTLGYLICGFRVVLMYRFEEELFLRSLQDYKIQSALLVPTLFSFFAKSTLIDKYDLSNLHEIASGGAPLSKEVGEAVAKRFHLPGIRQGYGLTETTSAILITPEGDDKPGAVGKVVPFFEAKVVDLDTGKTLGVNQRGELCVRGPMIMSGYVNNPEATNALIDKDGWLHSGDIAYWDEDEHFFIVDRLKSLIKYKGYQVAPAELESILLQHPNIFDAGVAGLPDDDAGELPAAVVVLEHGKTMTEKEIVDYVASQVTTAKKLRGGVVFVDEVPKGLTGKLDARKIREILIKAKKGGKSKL
#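 Luminescence read by CCD imager after adding enzyme (10nM final) to wells holding compound, titrated in qHTS. Substrates 10uM each D-luciferin and ATP; buffer 50mM Tris acetate pH 7.5, 10mM Mg acetate, Tween-20, BSA.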
# HEK cytotox: kills HEK 293 cells; HEK 293 viability, ATP luminescence (CellTiter-Glo), 48-72 h; Potency, µM (titrated, usually from 115 µM), without a hit: top-dose activity change, negative = cytotoxicity, hits mostly inhibitors; 6.6% of 94,000 active; AID 1345083; also: % is scaled to controls: 0 for no effect and ±100 for the full control effect; nearly all actives have a fitted effect of over 60% in size
#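 CellTiter-Glo luminescence (cellular ATP) was read after 48 or 72 hr of compound exposure at 37 degree Celsius. Cells were HEK 293 plated at 250 cells/well.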
# hNpr1 antagonist: blocks ANP-stimulated signaling of human Npr1 receptor. P16066. HEK293 hNpr1 GloSensor cGMP, ANP-stimulated luminescence. Potency, µM (top dose mostly 46.3 µM), without a hit: at the highest dose activity change, negative = inhibition, usual class: inhibitors. 1.6% of 76,000 active. AID 1347048; calls by dose curve; also: % is scaled to controls: 0 for no effect and ±100 for the full control effect; nearly all actives have a fitted effect of over 60% in size
#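 Compound pre-incubated 30 min at room temperature on GloSensor-loaded HEK293 cells stably carrying hNpr1 and the pGS-40F cGMP biosensor. Stimulation uses hNppA at 0.1 nM final; luminescence is taken at baseline and 20 min post-agonist.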
# 3T3 cytotox: cytotoxic compounds in NIH 3T3 cells | Potency, µM (top dose mostly 96.7 µM), for inactives: top-dose activity change, negative = cytotoxicity, hits mostly inhibitors | NIH 3T3 viability, CellTiter-Glo ATP luminescence, 48-72 h | 4.3% of 94,000 active; also: % is scaled to controls: 0 for no effect and ±100 for the full control effect; nearly all actives have a fitted effect of over 55% in size
#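 First NIH 3T3 cells are plated at 400 cells/well; next compound is pinned in; then plates incubate 48 or 72 hr at 37 °C; finally CellTiter-Glo is added and luminescence read after 10 min.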
# Npr1 antag conf: confirmation of human Npr1 natriuretic peptide receptor antagonists; shares compounds with hNpr1 antagonist; HEK293 hNpr1 cGMP GloSensor luminescence, ANP-stimulated; Potency, µM (series often up to 57.6 µM), without a hit: at the top dose activity change, negative = inhibition, actives largely listed as inhibitors; 76% of 1,400 active; AID 1347044; calls by dose curve; also: nearly all actives have a fitted effect of over 70% in size
# Npr2 selectivity: antagonizes human Npr2, subtype selectivity check. shares compounds with hNpr1 antagonist. Potency, µM (top dose mostly 57.6 µM), for inactives: top-dose activity change, negative = inhibition, most hits filed as inhibitors. 67% of 1,400 active. AID 1347046. HEK293 hNpr2 GloSensor cGMP luminescence, CNP-stimulated; calls by dose curve; also: nearly all actives have a fitted effect of over 70% in size
# FLuc inh counter: counter-screen for Npr1 antagonists: firefly luciferase inhibitors. purified FLuc enzyme, luminescence, Km substrate. 0.7% of 1,400 active. shares compounds with hNpr1 antagonist. Potency, µM (highest dose often 57.6 µM), for the others: at the highest dose activity change, negative = inhibition, hits mostly inhibitors; also: 0% is about no effect
# GloSensor ctrl: reduces cGMP signal in GloSensor control cells | AID 1347051 | shares compounds with hNpr1 antagonist | 69% of 1,400 active | Potency, µM (top dose mostly 57.6 µM), for inactives: at the top dose activity change, negative = inhibition, usual class: inhibitors | HEK293 GloSensor cGMP, SNP-stimulated, luminescence; calls by dose curve; also: % is scaled to controls: 0 for no effect and ±100 for the full control effect; nearly all actives have a fitted effect of over 70% in size
# * hit, by the source's call; i = inactive; u = inconclusive; x = not tested or not shown; [ ] = remark or other dose. Unless noted, calls follow the shape of the dose curve; as a rule, active = well fitted curve in the direction sought with a large enough effect; inconclusive = small, poorly fitted or top-dose-only effect, or another doubt; inactive = no such curve, though single readings can be large; an effect the other way counts as inactive or inconclusive. Potency is read from the fitted curve at half-maximal effect.
SMILES,FLuc inh,HEK cytotox,hNpr1 antagonist,3T3 cytotox,Npr1 antag conf,Npr2 selectivity,FLuc inh counter,GloSensor ctrl
COc1ccc(-c2ccnc(N[C@H]3CO[C@H]4[C@@H]3OC[C@H]4OC(=O)Nc3ccc(C(C)=O)cc3)n2)cc1,i,u,10µM*,-32%,11µM*,15µM*,1%,9.7µM*
COc1ccccc1CN1CC[C@@H]2OCC(=O)N(C(C)C)[C@H]2CC1,i,u,-24%[70.6 µM],u,x,x,x,x
CN(C)C(=O)CCc1ccc2c(c1)CN(C(=O)C1CCCCC1)CCO2,x,-17%,x,-29%,x,x,x,x
Cc1ccccc1OCC(=O)NC1CCN(c2cc(-c3ccccc3)[nH]n2)CC1,i,25µM*,11µM*,u,15µM*,22µM*,-2%,11µM*
COC1CN(c2cccc(F)c2)C12CCN(C(=O)c1ccc3ncccc3c1)CC2 (stereo unspecified),x,u,x,-21%,x,x,x,x
CNC(=O)c1cc(C)nc2onc(C3CCCN3C(=O)c3ccccc3)c12 (stereo unspecified),x,-8%,x,-14%,x,x,x,x
C[C@]1(CO)C2CC[C@@H](O)[C@@H](CC(=O)N3CC[C@@H](O)C3)[C@]2(C)CC[C@H]1OC(=O)Nc1ccc(Cl)c(Cl)c1 (stereo partly specified),i,u,0%,u,x,x,x,x
CCc1noc(CC2CCOC3(CCN(S(=O)(=O)c4ccccc4Cl)CC3)C2)n1 (stereo unspecified),i,u,u,-23%,22µM*,22µM*,-1%,17µM*
Cc1cnc(-c2ccccc2)n1C1CCNCC1,i,-16%,6%,-12%,x,x,x,x
CCN1c2cc(C(=O)NCc3cccc(Cl)c3)ccc2C(=O)N2CCCCCC21 (stereo unspecified),i,u,-18%,u,x,x,x,x
COc1ccccc1CN1CCc2nc(C(=O)Nc3cccc(C(F)(F)F)c3)oc2CC1,i,32µM*,u,28µM*,22µM*,24µM*,-8%,24µM*
CCc1ccc(NC(=O)C2CCN(c3cc(C(F)(F)F)ncn3)CC2)cc1,i,u,7.9µM*,u,11µM*,11µM*,-1%,9.7µM*
COCC(=O)N1CCN(C(=O)c2nc3cccnc3n(C3CCCC3)c2=O)CC1,x,-4%,x,-19%,x,x,x,x
CCOC1CCOC2(CCN(C(=O)c3nn(C)c4ccccc34)CC2)C1 (stereo unspecified),i,0%,-8%,2%,x,x,x,x
O[C@@H]1CC(CNCc2cccc(Cl)c2)(COc2ccccc2)C[C@@H]1O (stereo partly specified),i,100µM*,-28%[70.6 µM],u,u,31µM*,-7%[86.2 µM],-27%[86.2 µM]
Cc1nc(-c2ccccc2)n(CC(=O)Nc2ccccc2)c(=O)c1CCO,i,u,1%,u,x,x,x,x
O=C(Cc1cccnc1)N1CCC(N2CC(OCC3CC3)C23CCCCC3)CC1 (stereo unspecified),i,-7%,2%,-21%,x,x,x,x
CC(C)OC(=O)N1CCC(COc2ccc3c(cnn3CC[S+](C)(=O)[O-])c2)CC1,i,u,16µM*,u,16µM*,22µM*,-12%[86.2 µM],14µM*
COc1ccc(OCc2nc(C3CN(C(=O)CCCc4ccccc4)C3)no2)cc1,i,u,u,u,x,x,x,x
COc1ccc(C(C)NC(=O)c2ccc(Cn3ccn4nc5c(c4c3=O)CCCC5)cc2)cc1 (stereo unspecified),i,u,-25%,-20%,x,x,x,x
CCOc1ccc(-c2cc3c(=O)n(CCNC(=O)c4ccc(C)cc4)ccn3n2)cc1,i,i,1%,i,x,x,x,x

# From PubChem BioAssay
